Screening results deposited in PubChem BioAssay by National Center for Advancing Translational Sciences (NCATS).
The list is not random: actives were taken first. Their share in the collection is about 3.8%.
PLK1 PBD inh = inhibitors of human PLK1 polo-box domain binding; Plk1 PBD binding of FITC phosphopeptide, fluorescence polarization; Potency, µM, most hits filed as inhibitors; 360,000 compounds, 2.8% hits; note: series mostly up to about 57 µM; nearly all actives have a fitted effect of over 65% in size
KCNH2 3.1 inh = KCNH2 3.1 (human) potassium channel inhibition; 340,000 compounds, 0.95% hits; AID 720553; activity change, % (tested at about 1.8 µM); U2OS KCNH2 3.1, thallium flux FluxOr; hits give low values;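 active = maximum activity change below -70%; inconclusive = maximum activity change from -70% to -50%; inactive = maximum activity change above -50%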;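 note: thallium influx rate constant from kinetic fluorescence after stimulation buffer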
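Thallium flux via FluxOr fluorescence (Red40 quencher, 45 min loading) in U2OS cells virally expressing the KCNH2 3.1 isoform (1.77 x 10^8 /mL virus, overnight at 37 C). Rate constants from 2-min kinetic reads post-stimulation, normalised to positive and negative controls.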
CBFb RUNX1 block = blocks binding between human CBF-beta and RUNX1; AlphaScreen CBFb-His/RUNX1-biotin binding, biochemical; 230,000 tested, under 10 active; Potency, µM (doses to about 59.8 µM), hits mostly inhibitors; Q01196+Q13951
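Bead-based AlphaScreen assay; binding partners His-tagged CBF-beta and biotinylated RUNX1 at 30 nM each. Compound exposure 15 min after a 20-min protein preincubation; bead step 90 min; all steps at room temperature.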
MBNL1-CUG inh = blocks human MBNL1 binding to CUG repeat RNA; TR-FRET MBNL1-His/biotin-(CUG)12 binding, 665/545 ratio; Potency, µM (titrated, usually from 57.5 µM), most hits filed as inhibitors; 280,000 compounds, 0.036% hits; AID 2675; active = well fitted inhibition curve with a large enough effect in the signal ratio, with a control signal flat, not every such curve was filed as active; inconclusive = small, poorly fitted or top-dose-only effect, or effect the other way, or a change in a side signal; inactive = no such curve, though single readings can be large or run the other way; the % refers to the signal ratio
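TR-FRET readout: Ex 340 nm, 665/545 nm emission ratio, normalized to buffer-only (basal) and MBNL1-(CUG)12 controls. Complex of MBNL1-His with Biotin-(CUG)12, compounds 92 nM–58 uM, incubated 60 min at room temperature.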
KCNH2 WT inh = blocks the wildtype human KCNH2 potassium channel. Q12809. U2OS, BacMam KCNH2, thallium flux FluxOr; hits give low values. activity change, % at 1.84 µM. 340,000 compounds, 0.37% hits. AID 720551;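 active = maximum activity change below -70%; inconclusive = maximum activity change between -70% and -50%; inactive = maximum activity change above -50%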
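U2OS cells were transduced with wild-type KCNH2 virus (2.03 x 10^8 / mL) for 4 h at room temperature, then cultured overnight at 37 C. Thallium flux was read with FluxOr dye. Rate constants were normalized to DMSO controls.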
VDR inh = blocks the human vitamin D receptor | P11473 | VDR-SRC2-3 peptide fluorescence polarization, 2 h | Potency, µM, usual class: inhibitors | 400,000 compounds, 0.93% hits | AID 504847
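Compounds are added to VDR with labelled SRC2-3 coactivator peptide and held 2 h at room temperature. Inhibition of the VDR–peptide interaction is then read as a change in fluorescence polarization.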
Large screens that a line does not name were inactive. Unless noted, calls come from the whole dose curve; as a rule, active = well fitted curve in the direction sought with a large enough effect; inconclusive = small, poorly fitted or top-dose-only effect, or another doubt; inactive = no such curve, though single readings can be large; an effect the other way counts as inactive or inconclusive.

Cc1ccc2c(Cl)cc(Cl)c(OCC(=O)N3CCOCC3)c2n1	none (no result: CBFb RUNX1 block, MBNL1-CUG inh)
Cc1ccc(C(C[N+](=O)[O-])c2c(N)n(C)c(=O)n(C)c2=O)cc1 (centres undefined)	VDR inh 79.4µM
Cn1c(=O)c(N)c2c3c(c(Br)ccc31)C(=O)c1ccccc1-2	PLK1 PBD inh 0.6µM, CBFb RUNX1 block inconclusive (no result: MBNL1-CUG inh)
CCc1nc(N2CCN(C(=O)c3ccccc3)CC2)c(C#N)c2c1COC(C)(C)C2	PLK1 PBD inh 23.8µM
O=C1/C(=C\c2ccc(O)cc2)SC(=S)N1Cc1ccccc1	none (no result: CBFb RUNX1 block)
O=C(NCCN1C(=O)S/C(=C\c2cccnc2)C1=O)C1=NN(c2ccccc2)C(=O)CC1	PLK1 PBD inh 3.77µM, VDR inh 28.2µM
COc1cccc(-c2nc(SCC(=O)NCc3ccco3)c3c(=O)n(C)c(=O)n(C)c3n2)c1	none (no result: PLK1 PBD inh, KCNH2 3.1 inh, CBFb RUNX1 block, MBNL1-CUG inh, KCNH2 WT inh)
COc1ccc2o/c(=N\O)c(C(=O)Nc3ccccc3OC)cc2c1	none
CCSc1nnc2ccc(-c3ccc(OC)c(OC)c3)nn12	PLK1 PBD inh 21.2µM, MBNL1-CUG inh inconclusive, VDR inh inconclusive (no result: CBFb RUNX1 block)
CC12CCC(C[N+](C)(CCC[N+](C)(C)C)C1)C2(C)C (centres undefined)	none (no result: PLK1 PBD inh, KCNH2 3.1 inh, CBFb RUNX1 block, MBNL1-CUG inh, KCNH2 WT inh)
O=C1c2cccc3cccc(c23)C(=O)N1/N=C/c1ccc(O)cc1O	MBNL1-CUG inh inconclusive
CCC(C(=O)Nc1cc(OC)cc(OC)c1)n1nc(-c2ccc(C)c(C)c2)ccc1=O (centres undefined)	none (no result: PLK1 PBD inh, KCNH2 3.1 inh, CBFb RUNX1 block, MBNL1-CUG inh, KCNH2 WT inh)
O=C(CN1CCN(CCN2C(=O)c3cccc4cccc(c34)C2=O)CC1)c1ccc(Cl)cc1	none (no result: PLK1 PBD inh, KCNH2 3.1 inh, MBNL1-CUG inh, KCNH2 WT inh, VDR inh)
COc1ccc(C2C(Oc3ccccc3)C(=O)N2c2cc(C)ccc2C)cc1OC (centres undefined)	none
COc1ccc(CCn2c(C)ccc2C)cc1OC	none (no result: PLK1 PBD inh, KCNH2 3.1 inh, KCNH2 WT inh, VDR inh)
COc1ccccc1NC(=O)c1cc2cc(Br)ccc2oc1=N	VDR inh 89.1µM (no result: CBFb RUNX1 block)
O=C(Nc1nc(=S)ss1)c1ccc(Cl)cc1Cl	PLK1 PBD inh 15µM
COc1cc(CNC(=O)CCCC(=O)c2ccccc2)cc(OC)c1OC	PLK1 PBD inh 23.8µM (no result: CBFb RUNX1 block)
COc1cc(/C=C/C(=O)c2ccc(Cl)s2)cc(OC)c1O	MBNL1-CUG inh inconclusive, VDR inh 56.2µM
Cc1ccc(-n2c(=O)c3c(cnn3C)n(Cc3ccc(Cl)cc3)c2=O)cc1	VDR inh 89.1µM (no result: PLK1 PBD inh, KCNH2 3.1 inh, CBFb RUNX1 block, MBNL1-CUG inh, KCNH2 WT inh)
O=C(Nc1sc2c(c1C(=O)NCc1cccnc1)CCCC2)c1cc(=O)c2ccccc2o1	none (no result: PLK1 PBD inh, KCNH2 3.1 inh, CBFb RUNX1 block, MBNL1-CUG inh, KCNH2 WT inh)
C[C@]12O[C@H](C[C@]1(O)CO)n1c3ccccc3c3c4c(c5c6ccccc6n2c5c31)CNC4=O	none (no result: PLK1 PBD inh, KCNH2 3.1 inh, CBFb RUNX1 block, MBNL1-CUG inh, KCNH2 WT inh)
O=C(NCCn1cc(SCc2ccc(Cl)cc2)c2ccccc21)c1cccs1	none (no result: PLK1 PBD inh, KCNH2 3.1 inh, CBFb RUNX1 block, MBNL1-CUG inh, KCNH2 WT inh)
CCOc1ncccc1C(=O)Nc1cc(C(F)(F)F)ccc1N1CCOCC1	none (no result: CBFb RUNX1 block, MBNL1-CUG inh)
Cc1ccc(NC(=O)CN2C(=O)CCc3ccccc32)cc1C	none (no result: PLK1 PBD inh, KCNH2 3.1 inh, CBFb RUNX1 block, MBNL1-CUG inh, KCNH2 WT inh)
COc1ccc(C(c2nnnn2C2CCCCC2)N2CCN(c3ccccc3)CC2)cc1 (centres undefined)	none (no result: PLK1 PBD inh, KCNH2 3.1 inh, KCNH2 WT inh, VDR inh)
O=C(O)/C=C/C(=O)NNC(=O)c1ccc(Cl)cc1Cl	PLK1 PBD inh 24µM
CC(C)CN(C(=O)CSc1nnc2c(Cl)cc(C(F)(F)F)cn12)C1CCS(=O)(=O)C1 (centres undefined)	PLK1 PBD inh 26.7µM
COC(=O)c1ccc(-n2cncn2)c([N+](=O)[O-])c1	PLK1 PBD inh 27µM, MBNL1-CUG inh inconclusive
CC(C)[C@@H](C(=O)NC1CCN(Cc2ccccc2)CC1)N1C(=O)N2CCc3c([nH]c4ccccc34)[C@@]2(C)C1=O	KCNH2 3.1 inh -87, KCNH2 WT inh inconclusive (no result: CBFb RUNX1 block)
CC(C)Cn1cc(NC(=O)Nc2cccc(C(F)(F)F)c2)c2ccccc2c1=O	none (no result: PLK1 PBD inh, KCNH2 3.1 inh, CBFb RUNX1 block, MBNL1-CUG inh, KCNH2 WT inh)
CNc1cc(F)nc(F)n1	PLK1 PBD inh 9.5µM (no result: KCNH2 WT inh)
COc1ccc(C(=O)NC2CC2)cc1OC1CCN(Cc2ccc(Cl)cc2)CC1	KCNH2 WT inh -128 (no result: KCNH2 3.1 inh, CBFb RUNX1 block)
